The full list was thinned out, with hits kept by preference.
AmpC detergent: qHTS Inhibitors of AmpC Beta-Lactamase (assay with detergent); Potency, µM (highest dose often 114 µM), most hits filed as inhibitors; P00811; AmpC hydrolysis of nitrocefin, absorbance 480 nm, 0.01% Triton; hit rate 0.041% among 370,000; further: nearly all actives have a fitted effect of over 25% in size
Target sequence (P00811 whole entry, looked up): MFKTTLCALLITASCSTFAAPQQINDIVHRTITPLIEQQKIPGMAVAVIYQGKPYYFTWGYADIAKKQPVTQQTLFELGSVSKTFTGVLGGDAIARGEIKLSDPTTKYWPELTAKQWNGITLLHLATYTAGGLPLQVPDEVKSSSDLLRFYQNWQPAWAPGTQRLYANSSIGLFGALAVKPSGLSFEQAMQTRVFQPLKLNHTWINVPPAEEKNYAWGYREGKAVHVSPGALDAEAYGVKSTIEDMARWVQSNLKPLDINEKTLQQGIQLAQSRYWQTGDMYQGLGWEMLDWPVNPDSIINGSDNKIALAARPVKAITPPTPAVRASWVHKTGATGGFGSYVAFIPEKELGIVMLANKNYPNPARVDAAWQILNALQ
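AmpC (5.3 nM in the dispensed reagent) in 20 mM phosphate pH 7.0 with 0.01% (detergent screen) or 0.0001% Triton X-100 was preincubated with compounds for 15 min at room temperature. Nitrocefin was then added from an 800 uM solution, and hydrolysis was followed at 480 nm.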
Shiga toxin inh: A qHTS for Small Molecule Inhibitors of Shiga Toxin; Vero cells, Shiga toxin protein synthesis inhibition reporter; inhibition, % at 38.7 µM; hit rate 9.2% among 290,000; AID 2315, 2010; in the data active means inhibition mostly above about 28%, no sharp cut-off; inactive means mostly below about 43%
CHX counter: Cycloheximide Counterscreen for Small Molecule Inhibitors of Shiga Toxin; cell reporter, cycloheximide protein synthesis inhibition counterscreen; max response, %; hit rate 12% among 300,000; AID 2314, 2010; in the data active means max response mostly above about 13%, no sharp cut-off; inactive means mostly below about 14%; further: read at 38.3 µM for the half of the compounds with a filed dose
NS1 inh: qHTS Assay for Inhibitors of Influenza NS1 Protein Function | Potency, µM (titrated, usually from 46.1 µM) | hit rate 0.4% among 270,000 | AID 2326, 2010; calls by dose curve; further: actives are rising curves; nearly all actives have a fitted effect of over 50% in size
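Recovery from NS1-induced slow growth read by OD600 in budding yeast switched to galactose assay medium (pH 6.0, -URA) at 1:100 dilution. Compound 23 nl per well; the matching strain lacking NS1 serves as control.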
AmpC no deterg: qHTS Inhibitors of AmpC Beta-Lactamase (assay without detergent). P00811. AID 485341, 2010. Potency, µM (series often up to 57.1 µM), usual class: inhibitors. hit rate 0.52% among 330,000. AmpC nitrocefin hydrolysis, absorbance 480 nm, 0.0001% Triton; further: nearly all actives have a fitted effect of over 20% in size
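AmpC (5.3 nM in the dispensed reagent) in 20 mM phosphate pH 7.0 with 0.01% (detergent screen) or 0.0001% Triton X-100 was preincubated with compounds for 15 min at room temperature. Nitrocefin was then added from an 800 uM solution, and hydrolysis was followed at 480 nm.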
Of the large screens only hits and unclear results are named; the others gave an inactive call. Unless noted, the call rests on the fitted dose curve; in most records, active means well fitted curve in the direction sought with a large enough effect; inconclusive means small, poorly fitted or top-dose-only effect, or another doubt; inactive means no such curve, though single readings can be large; an effect the other way counts as inactive or inconclusive.

O=S(=O)(c1cccs1)N1CN(Cc2ccccc2)c2nc3ccccc3nc21	AmpC detergent inconclusive
CCOCCn1c(=O)c2c(nc3n2CCCN3CCc2ccccc2)n(C)c1=O	none
CCOc1ccc(-c2nnc(-c3ccc(OC)cc3)o2)cc1	none
CCN(C(=O)COC(=O)/C=C/c1ccc(O)c(OC)c1)C1CCS(=O)(=O)C1 (stereo not drawn)	NS1 inh inconclusive
O=C(c1ccc(COc2ccc(Cl)cc2Cl)o1)N1CCCC1	CHX counter 33
CC1CCC2(CC1)Nc1ccccc1C(=O)N2c1ccccc1 (stereo not drawn)	AmpC detergent inconclusive
O=C(CSc1nc2c([nH]c3ccccc32)c(=O)n1-c1cccc(Cl)c1)N1CCc2ccccc21	none (no result: Shiga toxin inh, CHX counter, NS1 inh, AmpC no deterg)
O=C(Cc1csc2nc(-c3ccc(F)cc3)cn12)NCc1ccccc1	none (no result: Shiga toxin inh, CHX counter, NS1 inh, AmpC no deterg)
S=C(Nc1ccccc1)Nc1ccc2cn[nH]c2c1	Shiga toxin inh 55, CHX counter 46
Cc1cc(NC(=O)CCC2CCCCC2)no1	Shiga toxin inh 61, CHX counter 25
CCc1ccc(-n2c(C)cc(/C=N/NC(=O)OC)c2C)cc1	none
O=C1C(Cl)=C(NCCc2ccccc2)C(=O)N1CCc1ccccc1	none
Cc1ccnc(NC(=S)NC(=O)/C=C/c2ccccc2)c1	Shiga toxin inh 61.1, CHX counter 31.6
CNc1cc([N+](=O)[O-])ccc1N/C=C/C(=O)c1ccc2c(c1)OCO2	Shiga toxin inh 124, CHX counter 76, NS1 inh inconclusive
CCOc1ccc(-c2nc3ccccc3c(=O)o2)cc1	CHX counter 15.2
CCOc1cc(/C=N/O)ccc1OCc1ccc(C)cc1	Shiga toxin inh active, CHX counter 27
Cc1onc(-c2ccccc2)c1C(=O)N1CCN(Cc2ccccc2)CC1	none
O=C(Nc1ccc(C(F)(F)F)cn1)Nc1cccs1	AmpC detergent inconclusive, Shiga toxin inh 35.0, CHX counter 26.2
CC1(C)OC(=O)C(=NNc2ccccc2C(=O)O)C(=O)O1	none
Cc1cc(C)c(C(=O)COC(=O)c2ccc(NC(=O)CC#N)cc2)cc1C	AmpC no deterg 6.3µM
COc1ccc(OCCN2C(=O)c3cccc(N)c3C2=O)cc1	Shiga toxin inh 74, CHX counter 32
CCCC(O)c1nc2ccccc2n1CCCOc1ccc(Cl)cc1 (stereo not drawn)	none (no result: Shiga toxin inh, CHX counter, NS1 inh, AmpC no deterg)
CC(=O)N1N=C(c2ccccc2)CC1c1ccccc1[N+](=O)[O-] (stereo not drawn)	AmpC detergent inconclusive
Cc1ccc(CN2C(=O)N(c3ccc(F)cc3)C(=O)C2CC(=O)Nc2ccc(Cl)cc2)cc1 (stereo not drawn)	none (no result: Shiga toxin inh, CHX counter, NS1 inh, AmpC no deterg)
CCc1ccc(N2CC(C(=O)Nc3nc4ccc(S(C)(=O)=O)cc4s3)CC2=O)cc1 (stereo not drawn)	Shiga toxin inh 67, CHX counter 17
CCOC(=O)c1ccc(NC(=O)c2cc(F)c(F)cc2Cl)cc1	CHX counter 18
N/C(Cc1ccc(Cl)cc1Cl)=N\OC(=O)Cc1ccccc1	CHX counter 20
COc1ccc(C)c2sc(N(CCCN(C)C)C(=O)CS(=O)(=O)c3ccc(F)cc3)nc12	none (no result: Shiga toxin inh, CHX counter, NS1 inh)
Cc1ccc(O)c(NC(=O)c2cc(-c3ccccc3O)no2)c1	none (no result: Shiga toxin inh, CHX counter, NS1 inh, AmpC no deterg)
Cc1ccc(OCc2nc(-c3ccccc3)no2)c(C)c1	Shiga toxin inh 98, CHX counter 36
COc1cc(/C=N/N=C(\N)c2nonc2N)ccc1O	Shiga toxin inh 61.3, CHX counter 24.4 (no result: NS1 inh)
S=C1NC(c2ccccc2)=NCN1c1ccccc1	CHX counter 30
COc1cc(/C=N/n2cnnc2)ccc1OCc1ccccc1	CHX counter 22
Cn1nnc2c(N3CCN(c4ccccc4Cl)CC3)ncnc21	none (no result: Shiga toxin inh, CHX counter, NS1 inh, AmpC no deterg)
N#Cc1ccccc1NC(=O)COC(=O)CCc1ccccc1	none
Cc1coc2c1C(=O)C(=O)c1c-2ccc2c1CCCC2(C)C	Shiga toxin inh 38.9, CHX counter 23.7, AmpC no deterg 10µM
CCC(CC)C(=O)Nc1cccc(/C(C)=N\NC(=O)c2ccc(C)s2)c1	CHX counter 14
Cc1ccc(N2C(=O)CS(=O)(=O)C23C(=O)N(Cc2ccc(Cl)cc2)c2ccccc23)cc1C (stereo not drawn)	none (no result: Shiga toxin inh, CHX counter, NS1 inh, AmpC no deterg)
c1ccc(OCc2nnc(-c3ccccc3)o2)cc1	Shiga toxin inh 118, CHX counter 26 (no result: NS1 inh)
CCOC(=O)CC1COCCN1C(=O)CCc1nnc(-c2ccsc2)o1 (stereo not drawn)	CHX counter 33
Cc1ccnc(NC(=O)CCCOc2ccc(Cl)cc2C)c1	none (no result: NS1 inh)
C[C@@H]1CN(Cc2nc(-c3cccs3)no2)C[C@H](C)O1	none
CCOc1cc(/C=N/NC(=O)CN2CCCCC2)ccc1OCc1cccc(Cl)c1	none
CC(NC(=O)c1ccc(C#N)cc1)C1CC2CCC1C2 (stereo not drawn)	none
O=C(CN1CCCCC1)N/N=C/c1ccc(Cl)cc1	Shiga toxin inh 45, CHX counter 14
CC(C)c1nc(SCC(=O)N2CCc3ccccc32)n[nH]1	CHX counter 20.8 (no result: NS1 inh)
Cc1cc(C)cc(NC(=S)Nc2ccc3cn[nH]c3c2)c1	none
CC1(C)CC(NC(=O)COc2ccccc2Cl)CC(C)(C)N1	Shiga toxin inh 95, CHX counter 28
Cc1ccc2c(=O)cc(C(=O)Nc3sc4c(c3C(=O)NCc3ccco3)CCC4)oc2c1	none (no result: Shiga toxin inh, CHX counter, NS1 inh, AmpC no deterg)
Cc1ccc(-n2c(C)cc(C(=O)COC(=O)c3ccc[nH]c3=O)c2C)cc1	Shiga toxin inh 58, CHX counter 40
COc1cccc(NC(=O)Cn2nc3c4ccccc4n(Cc4cccc(F)c4)cc-3c2=O)c1	none (no result: Shiga toxin inh, CHX counter, NS1 inh, AmpC no deterg)
O=C(Nc1nnc(C(F)(F)F)s1)C1COc2ccccc2O1 (stereo not drawn)	Shiga toxin inh 44, CHX counter 34
CCCCOCCCNC(=O)c1ccc([N+](=O)[O-])c(C)c1	none
O=C(Nc1ccc(Cl)cn1)c1ccccc1[N+](=O)[O-]	AmpC detergent inconclusive, CHX counter 18.4 (no result: NS1 inh)
O=C(O)Cc1ccc2c(c1)N(S(=O)(=O)c1cccc(C(F)(F)F)c1)CC(C(=O)O)O2 (stereo not drawn)	AmpC detergent inconclusive
C/C(=N/NC(=O)c1ccco1)c1cccc(NC(=O)c2ccc(C)o2)c1	Shiga toxin inh 122, CHX counter 41
CCOc1cc(/C=N/O)ccc1OCC(=O)Nc1cccc(C)c1	Shiga toxin inh 41, CHX counter 31
C/C(=N\NC(=O)c1ccc(N(C)C)cc1)c1ccc(C)cc1C	Shiga toxin inh 24.5
CNC(=O)COC(=O)c1ccc(NC(=O)CC#N)cc1	none
CCOC(=O)CSc1nc(C)c2ccccc2n1	CHX counter 11
Oc1ccc(Cl)cc1/C=C/c1ccc2cccc(O)c2n1	Shiga toxin inh 61.2, CHX counter 29.0
CCOC(=O)C1=C(N)OC2=C(C(=O)CC(C)(C)C2)C1c1ccc(C)s1 (stereo not drawn)	Shiga toxin inh 89, CHX counter 26 (no result: NS1 inh)
Cc1ccnc(NC(=O)CCC2CCCCC2)c1	Shiga toxin inh 126, CHX counter 42
CCN(CC)CCn1c(NC(=O)c2ccc(C)cc2)nc2ccccc21	AmpC detergent inconclusive, CHX counter 44 (no result: Shiga toxin inh)
Nc1ccccc1C(=O)NNc1c2ccccc2nc2ccccc12	Shiga toxin inh 111, CHX counter 19
CCOCCCNC(=O)c1ccc(Br)cc1	CHX counter 26
COc1cccc(C(=O)Nc2ccc(C(=O)O)cc2)c1	none
COc1ccc(C2CC(c3ccccc3)Oc3c(C)ccc(C(C)C)c32)cc1 (stereo not drawn)	none (no result: AmpC detergent, NS1 inh, AmpC no deterg)
CCc1c(C)sc(NC(=O)c2cc(C(C)C)on2)c1C#N	Shiga toxin inh 55, CHX counter 13 (no result: NS1 inh)
CCOC(=O)c1sc(NNC(=O)c2ccc(F)cc2)nc1C	Shiga toxin inh 55.9, CHX counter 21.9
COc1cccc(/C=C/C(=O)c2ccc(NS(=O)(=O)c3ccc(C)cc3)cc2)c1	none

From PubChem BioAssay
